The results in this text go back to PubChem BioAssay AID1626 (SRMLSC, 2009).

For orientation: inhibition means the relative decrease from the control value, in per cent.

Out of some 220,000 compounds screened, about 2,000 (0.91%) were called active. Another 2% or so got no clear call; they are omitted. Only a sample is shown. Results with a measured potency or affinity are listed apart. Unmarked numbers belong to inactive results. No stated cut-off is given here; in the data, inconclusive means inhibition above about 80% without an active follow-up result; inactive means below that; test concentration not stated here.

The nature of this test: M. tuberculosis H37Rv growth inhibitors, H37Rv strain (AID 1626).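 Further: bacteria incubated seven days before Alamar blue readout; 0% = bacteria only wells and 100% = bacteria with antibiotic wells.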 To be noted: active compounds read high, concentration not given here.
Consider `CCOc1cc(CNc2ccc3c(c2)CCC3)ccc1OC`, for which the inhibition is 46.6%.
In the case of `COc1ccc(CNc2ccc3c(c2)CCC3)cc1OC`, the inhibition was 45.5%.
For `CC(NC(=O)c1ccc(OC2CCN(S(=O)(=O)N(C)C)CC2)cc1)C1CC1` (stereo unspecified), the inhibition is -9.26%.
Turning to `CC(=O)c1ccc(N(C(=O)Cn2nnc3ccccc32)C(C(=O)NC2CCCCC2)c2cn(C)nc2C)cc1` (stereo unspecified), the inhibition was -5.66%.
Then `Clc1ncnc2scc(-c3ccccc3)c12`, with -11.5%; and `Clc1nc(-c2cccnc2)nc2scc(-c3ccccc3)c12`, with 8.19%; and `Nc1ccc(C(=O)OCc2nc3ccccc3s2)cc1`, with -2.83%.
In the case of `O=C(OCc1nc2ccccc2s1)c1ccccc1O`, the inhibition is 16.7%.
As for `O=C(COC(=O)c1ccc(Br)o1)Nc1nc2ccccc2s1`, the inhibition is -3.5%.
`O=C(COC(=O)c1ccco1)Nc1nc2ccccc2s1`: the inhibition is -0.64%.
As for `CC(OC(=O)C(NC(=O)c1ccco1)C(C)C)C(=O)Nc1ncc(Cl)cc1Cl` (stereo unspecified), the inhibition is -14.4%.
For the compound `Cc1c(N=Cc2nc3ccccc3n2C)c(=O)n(-c2ccccc2)n1C`, the inhibition is -8.83%.
For the compound `CCN(CC)Cc1cc(C(=O)O)c(C)o1`, the inhibition was -8.95%.
`Cc1ccc(C2(C)NC(=O)N(Cc3c(C)noc3C)C2=O)cc1` (stereo unspecified): the inhibition is -0.8%.
The result for `O=C(Nc1ccc([N+](=O)[O-])cn1)C1CC1` reads 5.22%; that for `O=C(NCc1cccc(Cl)c1)c1ccco1`, 0.19%; that for `CN1c2ccc([N+](=O)[O-])cc2CC2(C(=O)NC(=O)NC2=O)C1c1ccccc1` (stereo unspecified), 0.68%.
The result for `CN1c2ccc([N+](=O)[O-])cc2CC2(C(=O)NC(=O)N(c3ccccc3)C2=O)C1c1ccccc1` (stereo unspecified) reads 76.5%.
Turning to `CC1CN2c3ccc([N+](=O)[O-])cc3CC3(C(=O)N(C)C(=O)N(C)C3=O)C2C(C)O1` (stereo unspecified), the inhibition is -12.5%.
As for `CN1C(=O)N(C)C(=O)C2(Cc3cc([N+](=O)[O-])ccc3N(C)C2c2ccccc2)C1=O` (stereo unspecified), the inhibition is -13.2%.
Regarding `COc1ccc2nc(C)cc(Sc3nc4ccccc4s3)c2c1`, the inhibition was 0.98%.
With `COc1ccc(Cl)cc1N1C(=O)C2CCCN2C1c1sccc1C` (stereo unspecified), the inhibition was -9.7%.
The result for `CCCCC(Sc1nc(N)c(NC(=O)c2ccc(OC)cc2)c(=O)[nH]1)C(=O)O` (stereo unspecified) reads -2.8%.
In the case of `Cc1ccc(OCC(=O)Nc2ccc(S(=O)(=O)Nc3ccccn3)cc2)c(C)c1`, the inhibition is -1.52%.
Take `COc1ccc(/C=N/NC(=O)C(C)Sc2ccccn2)cc1[N+](=O)[O-]` (stereo unspecified): the inhibition is -3.03%.
The result for `CCOc1cccc(CN2CCCC(CCC(=O)NCc3ccccc3F)C2)c1O` (stereo unspecified) reads -1.53%.
